# Assay results as given in PubChem BioAssay (NCATS).
# Several values for one entry are separate records, joined by “and”; a condition that tells them apart may be missing. Identical values can stand only once. Results filed as inconclusive are left out. A call without a number means that no potency is given here. Where a structure was tested more than once in an assay, its records may differ in their call. Activity calls are given as the source filed them. Calls follow the shape of the dose curve; as a rule, active = well fitted inhibition curve with a large enough effect; inconclusive = small, poorly fitted or top-dose-only effect; inactive = flat fitted curve, though single readings scatter.
# Assay: P-glycoprotein substrates identified in KB-8-5-11 adenocarcinoma cell line, qHTS therapeutic library screen (AID 1346987); also: nearly all actives have a fitted effect of over 65% in size
# Details: KB-8-5-11 (P-gp overexpressing) viability, CellTiter-Glo, 72 h; at 44.5 µM (top of the series)
# From the text: The ATP-binding cassette transporters P-glycoprotein (P-gp) is known to limit brain penetration of many chemotherapy drugs. […] As such, we developed a high-throughput screen (HTS) to identify substrates of P-gp from a series of chemical libraries including the National Center for Advancing Translational Sciences Pharmaceutical Collection NPC, 2,816 compounds), testing a total of 10,804 compounds, most of which have known mechanisms of action. We used the CellTiter-Glo viability assay to test library compounds against the parental KB-3-1 human cervical adenocarcinoma cell line and the colchicine-selected sub-line KB-8-5-11 that over-expresses P-gp. KB-8-5-11 cells were also tested in the presence of a P-gp inhibitor (tariquidar) to assess reversability of transporter-mediated resistance. Of the tested compounds, a total of 90 P-gp substrates were identified including 55 newly identified P-gp substrates. Substrates were confirmed using an orthogonal killing assay against HEK-293 cells transfected with P-gp. As exemplars, we confirmed that […] (cyclin-dependent kinase inhibitor); AT9283, (Janus kinase 2/3 inhibitor); ispinesib (kinesin spindle protein inhibitor); gedatolisib (PKI-587, phosphoinositide 3-kinase/mammalian target of rampamycin inhibitor); GSK-690693 (AKT inhibitor); and KW-2478 (heat shock protein 90 inhibitor) were substrates , and direct ATPase stimulation was assessed. ABCG2 was also found to confer high levels of resistance to AT9283, GSK-690693 and gedatolisib, while ispinesib, AT7519 and KW-2478 were weaker substrates.
# The HeLa derivative cell line, KB-3-1, and its colchicine-selected, P-gp-overexpressing subline, KB-8-5-11 were maintained in DMEM with 10% FCS and Pen/Strep with glutamine at 37 degree C in 5% CO2. For KB-8-5-11 cells, colchicine was added to the medium at a concentration of 100 ng/mL. HEK-293 cells transfected with empty vector (pcDNA) or vector containing human ABCB1 (MDR-19) or ABCG2 (R-5) have been described previously (Robey, Lin, Qiu, Chan & Bates, 2011) and were maintained in EMEM supplemented with 10% FCS, Pen/Strep and glutamine with 2 mg/ml G418 to select for the expression of the transporter. Cultures were confirmed to be free of mycoplasma infection using the MycoAlert Mycoplasma Detection Kit (Lonza, Walkersville, MD). For the screen, assay medium was identical to culture medium except for KB-8-5-11 where colchicine was excluded from the medium.
# All cell lines were plated into 1536-well plates at 500 cells/well in 5 uL media. Compounds were then pinned in dose-response using a 1536-head pin tool (Kalypsis, San Diego, CA) and plates were incubated at 37 degree C in 5% CO2 for an additional 72 h. CellTiter-Glo reagent (Promega) was dispensed into the wells, incubated for 5 min and luminescence was read on a ViewLux instrument (Perkin-Elmer). Cytotoxic compounds were defined as those that yielded a curve class of -1.1, -1.2, -2.1, -2.2, -2.3, or -2.4, a maximum response of >50% and an AC50 of < 10 uM. Cherry-picked hits from screening analysis were tested with both the KB pair of cell lines, and the pcDNA (empty vector control) and MDR-19 (P-gp overexpressing) pair were tested, in the absence and presence of tariquidar.
# Potency is read from the fitted curve at half-maximal effect.
row,SMILES,outcome
1,CN(C)C(=N)N=C(N)N,inactive

# Same assay, conditions: KB-8-5-11 (P-gp overexpressing) viability, CellTiter-Glo, 72 h; series mostly up to 44.5 µM
SMILES,Potency,outcome
CN1C(C(=O)Nc2ccccn2)=C(O)c2ccccc2S1(=O)=O,inactive,–
NC12CC3CC(CC(C3)C1)C2,inactive,–
CN1CCN(CCCN2c3ccccc3Sc3ccc(Cl)cc32)CC1,23.5 µM (active),–
CCOC(=O)c1ncn2c1CN(C)C(=O)c1cc(F)ccc1-2,inactive,–
Cc1cnc(C(=O)NCCc2ccc(S(=O)(=O)NC(=O)NC3CCCCC3)cc2)cn1,inactive,–
N[C@@H](Cc1c[nH]c2ccc(O)cc12)C(=O)O,inactive,–
CCOC(=O)Nc1ccc(NCc2ccc(F)cc2)nc1N,inactive,–
CN(C)CCCN1c2ccccc2CCc2ccc(Cl)cc21,20.9 µM (active),–
NCCCCCC(=O)O,inactive,–
COc1cc2nc(N(C)CCCNC(=O)C3CCCO3)nc(N)c2cc1OC (stereo not given),inactive,–
NC(=O)OCC(COC(N)=O)c1ccccc1,inactive,–
Cc1cc(C(C)(C)C)c(O)c(C)c1CC1=NCCN1,inactive,–
CN(Cc1cnc2nc(N)nc(N)c2n1)c1ccc(C(=O)N[C@@H](CCC(=O)O)C(=O)O)cc1,10.3 nM (active) and 37.2 nM (active),–
CCN1CCCC1CNC(=O)c1cc(S(=O)(=O)CC)c(N)cc1OC (stereo not given),inactive,–
CC1COc2c(N3CCN(C)CC3)c(F)cc3c(=O)c(C(=O)O)cn1c23 (stereo not given),inactive,–
OCCN1CCN(CCCN2c3ccccc3Sc3ccc(C(F)(F)F)cc32)CC1,16.6 µM (active) and 18.4 µM (active),–
O=c1c(-c2ccc(O)cc2)coc2cc(O)cc(O)c12,inactive,–
CCC1(C)CC(=O)NC1=O (stereo not given),inactive,–
COc1ccc(CCN(C)CCCC(C#N)(c2ccc(OC)c(OC)c2)C(C)C)cc1OC (stereo not given),20.6 µM (active),–
CC[C@@]1(O)C(=O)OCc2c1cc1n(c2=O)Cc2cc3c(CN(C)C)c(O)ccc3nc2-1,5.9 µM (active) and 8.2 µM (active),–

SMILES,Potency,outcome
CC(C)C(=O)Nc1ccc([N+](=O)[O-])c(C(F)(F)F)c1,inactive,–
CC[N+](CC)(CC)CCOc1cccc(OCC[N+](CC)(CC)CC)c1OCC[N+](CC)(CC)CC,inactive,–
COC(=O)Nc1nc2ccc(C(=O)c3cccs3)cc2[nH]1,6.6 nM (active) and 326 nM (active),–
C[C@@H]1CC(=O)NN=C1c1ccc(NN=C(C#N)C#N)cc1,inactive,–
NS(=O)(=O)c1cc2c(cc1Cl)NCNS2(=O)=O,inactive,–
Cn1ccc2cc3c(cc21)CCN3C(=O)Nc1cccnc1,inactive,–
CCCCc1oc2ccccc2c1C(=O)c1cc(I)c(OCCN(CC)CC)c(I)c1,inactive,–
NC(CO)C(=O)NNCc1ccc(O)c(O)c1O (stereo not given),inactive,–
CC#C[C@]1(O)CC[C@H]2[C@@H]3CCC4=CC(=O)CCC4=C3[C@@H](c3ccc(N(C)C)cc3)C[C@@]21C,23.1 µM (active),–
Clc1ccc2c(c1)C(N1CCNCC1)=Nc1ccccc1O2,inactive and 20.6 µM (active),–
CN(C)C(=N)N=C(N)N,–,inactive [setting not given]
O=C(CCCN1CCC(O)(c2ccc(Cl)cc2)CC1)c1ccc(F)cc1,18.4 µM (active),–
COc1cc2nc(N3CCN(C(=O)c4ccco4)CC3)nc(N)c2cc1OC,inactive,–
Clc1ccc2nsnc2c1NC1=NCCN1,inactive,–
CCc1cccc2c3c([nH]c12)C(CC)(CC(=O)O)OCC3 (stereo not given),inactive,–
Cc1cn([C@H]2C=C[C@@H](CO)O2)c(=O)[nH]c1=O,inactive,–
Cc1ccccc1N1C(=O)c2cc(S(N)(=O)=O)c(Cl)cc2NC1C (stereo not given),inactive,–
Cn1c(=O)c2[nH]cnc2n(C)c1=O,inactive,–
COc1cc2c(c(OC)c1OC)-c1ccc(OC)c(=O)cc1[C@@H](NC(C)=O)CC2,23.1 µM (active) and 132 nM (active),–
